The experiment in a line: growth inhibition of WT strain, primary screen, mitochondrial fusion inhibitor project, WT and mutant strains, chemical genetic (AID 1362). The following applies: mitochondrial fusion phenotypic screen, at 10 µM.
[1] abbreviates: WT strain, growth inhibition, stronger effect = higher value.

From PubChem BioAssay AID1362 (SRMLSC, 2008) come the findings set out here.

The structures appear in SMILES notation. The whole screen tested about 190,000 compounds, of which about 4,000 (2.1%) were called active. No stated cut-off is given here; in the data, active means inhibition above about 58%; inactive means the rest, inconclusive results apart; tested in S. cerevisiae. This excerpt belongs to a sample that is enriched for actives.

On to `Clc1ccc(C2=CSC3=Nc4cccc5cccc(c45)N23)cc1`, for which the inhibition (usually the change of the read-out against control, counted positive when it falls) under setting [1] was 61% (active) and the inhibition (mutant strain inhibition) stood at 25.3%.

Regarding `Cc1cccc(C)c1NC(=O)Nc1ccccc1-n1ccnc1`, the inhibition under setting [1] is 0.23% (inactive) and the inhibition (mutant strain inhibition) stood at 6.61%.

Take `O=C(Oc1cccc(O)c1)C1CCCCC1`: the inhibition is -7.96% (inactive) under setting [1] and 7.95% (mutant strain inhibition).

Turning to `CCCN(CC(=O)Nc1ccc(OC)c(OC)c1)CC(=O)Nc1ccc(F)c(F)c1F`, the inhibition under setting [1] is 4.56% (inactive) and the inhibition (mutant strain inhibition) is 28.4%.

On to `Cc1cccc(-n2nc3c(c2NC(=O)c2ccc(Br)o2)CSC3)c1C`, for which the inhibition runs as follows: under setting [1], 8.72% (inactive); (mutant strain inhibition) 6.28%.

As for `O=C(CSc1nnc(-c2cccs2)n1Cc1ccccc1)N1CCc2ccccc2C1`, the inhibition is 70.4% (active) under setting [1] and 40.2% (mutant strain inhibition).

Turning to `CC(=O)Nc1cccc(-c2cnc3ccccc3n2)c1`, the inhibition is, setting by setting: under setting [1], 13.3% (inactive); (mutant strain inhibition) 9.81%.

For the compound `CC(C)(C)N(CC#CCC(O)(c1ccccc1)C1CCCC1)CCO` (centres undefined), the inhibition was -9.77% (inactive) under setting [1] and -9.45% (mutant strain inhibition).

For the compound `O=C(Nc1ccccc1)Nc1nc2ccccc2s1`, the inhibition is -5.57% (inactive) under setting [1] and -20.5% (mutant strain inhibition).

Turning to `CCC(C)(C)c1ccc(OCC(=O)N(C)C)c(C(C)(C)CC)c1`, the inhibition by setting is: under setting [1], 79.9% (active); (mutant strain inhibition) 14.1%.

For `COc1ccc(N2CCN(c3ccc([N+](=O)[O-])nc3)CC2)cc1`, the inhibition under setting [1] was 15.8% (inactive) and the inhibition (mutant strain inhibition) was 8.11%.

`Cc1cccc2cc3c(N)c(C(=O)N4CCCc5ccccc54)sc3nc12`: the inhibition was 62.1% (active) under setting [1] and 57.1% (mutant strain inhibition).

Take `Cc1ccc2nc(NCCCNC(=O)c3cnccn3)c(C#N)cc2c1`: the inhibition reads like this: under setting [1], 90.6% (active); (mutant strain inhibition) -2.29%.

On to `O=C(Nc1cccc(F)c1)N1C2CCC1CC(O)(c1cccnc1)C2` (centres undefined), for which the inhibition by setting is: under setting [1], -6.02% (inactive); (mutant strain inhibition) -8.29%.

Take `CCC(C(=O)OCC(=O)Nc1ccccc1-c1ccccc1)c1ccccc1` (centres undefined): the inhibition reads like this: under setting [1], 70.9% (active); (mutant strain inhibition) -2.32%.

Take `O=C(O)Cc1ccc(NCc2ccccc2Cl)cc1`: the inhibition runs as follows: under setting [1], 2.97% (inactive); (mutant strain inhibition) -2.38%.

Turning to `Cc1ccc(NC(=O)CN(C)Cc2ccc(F)cc2)c([N+](=O)[O-])c1`, the inhibition was 22% (inactive) under setting [1] and 0.15% (mutant strain inhibition).

With `O=C1c2ccccc2S(=O)(=O)N1CC(O)Cn1c2ccccc2c2ccccc21` (centres undefined), the inhibition by setting is: under setting [1], 84.5% (active); (mutant strain inhibition) 45.8%.

In the case of `COc1ccccc1CNC(=O)C1Cc2ccccc2C(=O)O1` (centres undefined), the inhibition was -29.6% (inactive) under setting [1] and -2% (mutant strain inhibition).

In the case of `CCC(C)c1ccc(NC(=S)NCc2ccccn2)cc1` (centres undefined), the inhibition runs as follows: under setting [1], 71% (active); (mutant strain inhibition) 62.6%.

As for `Cc1nc(N2CCOCC2)c2c(C)c(C(=O)Nc3ccc(C(F)(F)F)cc3)sc2n1`, the inhibition was 47.4% (inactive) under setting [1] and -8.5% (mutant strain inhibition).

In the case of `Cc1ccc(C(=O)N2CCCC(c3ccccc3)=N2)cc1`, the inhibition runs as follows: under setting [1], 10.8% (inactive); (mutant strain inhibition) 2.44%.

As to `COc1ccc(C(=O)NCC(=O)N/N=C/c2ccc([N+](=O)[O-])s2)cc1OC`, the inhibition was -4.24% (inactive) under setting [1] and -9.98% (mutant strain inhibition).

Take `S=c1[nH]nc(-c2ccccc2)n1/N=C/c1c[nH]c2ccccc12`: the inhibition is, setting by setting: under setting [1], 1.16% (inactive); (mutant strain inhibition) 0%.

Turning to `Clc1ncn(CCOc2ccccc2)c1Cl`, the inhibition under setting [1] is -14.3% (inactive) and the inhibition (mutant strain inhibition) was -12.6%.

As to `COc1cccc(CNC(=O)Cc2csc(Nc3nc(=S)[nH]c4ccccc34)n2)c1`, the inhibition was 2.48% (inactive) under setting [1] and 7.91% (mutant strain inhibition).

Take `CCOC(=O)c1cccc(NC(=O)CCOc2ccccc2)c1`: the inhibition is 3.69% (inactive) under setting [1] and 2.18% (mutant strain inhibition).

Regarding `C/C(=N/NC(=O)c1ccc(Br)o1)c1ccc(C)o1`, the inhibition is, setting by setting: under setting [1], -7.01% (inactive); (mutant strain inhibition) -8.07%.

On to `O=S(=O)(NCc1ccccc1)c1ccc(S(=O)(=O)N2CCCC2)cc1`, for which the inhibition runs as follows: under setting [1], 5.86% (inactive); (mutant strain inhibition) -0.28%.

Turning to `c1ccc(C2c3[nH]c4ccccc4c3CCN2Cc2cccn2-c2cccnc2)nc1` (centres undefined), the inhibition is -2.92% (inactive) under setting [1] and -2.59% (mutant strain inhibition).

On to `COc1cccc(-c2nc3cc(C)ccc3o2)c1`, for which the inhibition was 26.9% (inactive) under setting [1] and 17.7% (mutant strain inhibition).

Turning to `O=[N+]([O-])c1ccc2[nH]c3c(c2c1)CCCC3O` (centres undefined), the inhibition by setting is: under setting [1], -3.98% (inactive); (mutant strain inhibition) 12%.

As to `CCC(C(=O)OCC(=O)Nc1c(Cl)cc(Cl)cc1Cl)c1ccccc1` (centres undefined), the inhibition is, setting by setting: under setting [1], 11.1% (inactive); (mutant strain inhibition) -9.47%.

For the compound `COc1ccc(N2CCN(C(=O)COc3ccc4c(C)cc(=O)oc4c3)CC2)cc1`, the inhibition is, setting by setting: under setting [1], -1.11% (inactive); (mutant strain inhibition) -11.1%.

Regarding `O=C(NCc1ccc(Cl)cc1)NCc1ccc(Cl)cc1`, the inhibition is 4.16% (inactive) under setting [1] and 4.87% (mutant strain inhibition).

With `Clc1ccccc1SCc1nc2ccccc2[nH]1`, the inhibition runs as follows: under setting [1], 39.4% (inactive); (mutant strain inhibition) 35.4%.

Regarding `O=C(COC(=O)c1ccco1)NCc1ccc(Cl)cc1`, the inhibition under setting [1] is 2.75% (inactive) and the inhibition (mutant strain inhibition) turned out to be -1.13%.

`CCCc1cc(-c2n[nH]c(=S)n2CC)c2ccccc2n1`: the inhibition is -17.6% (inactive) under setting [1] and -14.6% (mutant strain inhibition).

In the case of `O=c1[nH]c(CN2CCOCC2)nc2scc(-c3ccccc3)c12`, the inhibition under setting [1] was 5.72% (inactive) and the inhibition (mutant strain inhibition) was -6.95%.

On to `CCOc1cc(NC(=O)CCl)c(OCC)cc1NC(C)=O`, for which the inhibition under setting [1] was -12.2% (inactive) and the inhibition (mutant strain inhibition) is 11.6%.

As for `COc1cc(CNc2ncn[nH]2)ccc1OCc1ccccc1C`, the inhibition reads like this: under setting [1], -10% (inactive); (mutant strain inhibition) 6.17%.

With `COc1cc(NS(=O)(=O)c2ccccc2)ccc1-n1nc(C)cc1C`, the inhibition was -33.7% (inactive) under setting [1] and 2.02% (mutant strain inhibition).
